Laboratory results reported in PubChem BioAssay.
The source made the active and inactive calls. Rule as the data show it, unless noted: active = inhibition above about 80%; inactive = the rest.

Legend:
[1] = LFS_MB_P medulloblastoma growth inhibition, cell-based, chromothripsis tumors, cisplatin or BGB combos (AID 1671449); settings: LFS_MB_P medulloblastoma cells;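 also: cells exposed for 96 hours; 0% = vehicle DMSO and 100% = killing by high DMSO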
[2] = HDN33 neuroblastoma growth inhibition, cell-based, chromothripsis tumors, cisplatin or BGB combos (AID 1671450); settings: HDN33 neuroblastoma cells, stronger effect = higher value;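 also: cells exposed to compound for four days; 0% = vehicle DMSO and 100% = cell killing by high DMSO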
[3] = ICB984 medulloblastoma cell growth inhibition, synergistic combos for chromothripsis tumors, cisplatin or BGB combos (AID 1671451; call rule not given here;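 also: cells exposed for 96 hours before readout; 0% = vehicle DMSO and 100% = killing by high DMSO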); settings: ICB984 medulloblastoma cells, drug combinations, stronger effect = higher value
[4] = LFS_MB_1R medulloblastoma cell growth inhibition, synergistic combos for chromothripsis tumors, cisplatin or BGB combos (AID 1671452); settings: LFS_MB_1R medulloblastoma cells, stronger effect = higher value;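 also: cells exposed for 96 hours before readout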
[5] = HTB85 osteosarcoma cell growth inhibition, synergistic combos for chromothripsis tumors, BGB or cisplatin IC20 combos (AID 1671453); settings: HTB85 osteosarcoma cells, drug combinations, stronger effect = higher value;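 also: cells exposed for 96 hours before readout; 0% = vehicle DMSO and 100% = high DMSO killing control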
[6] = CRL2098 osteosarcoma cell growth inhibition, synergistic combos for chromothripsis tumors, BGB or cisplatin IC20 combos (AID 1671454); settings: CRL2098 osteosarcoma cells, drug combinations, stronger effect = higher value;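 also: cells exposed for 96 h before readout; 0% = vehicle DMSO and 100% = killing by high DMSO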
[7] = HD-MB03 medulloblastoma cell growth inhibition, synergistic combos for chromothripsis tumors, BGB or cisplatin IC20 combos (AID 1671455; in the data active = inhibition above about 83%;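 also: 0% = vehicle DMSO and 100% = high DMSO as cytotoxic control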); settings: HD-MB03 medulloblastoma cells, stronger effect = higher value
[8] = UWB1.289 ovarian carcinoma cell growth inhibition, synergistic combos for chromothripsis tumors, BGB or cisplatin combos (AID 1671456); settings: UWB1.289 ovarian carcinoma cells, stronger effect = higher value;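 also: cells exposed to compound for four days; 0% = vehicle DMSO and 100% = killing by high DMSO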
[9] = LFS_MB_2R medulloblastoma cell growth inhibition, synergistic combos for chromothripsis tumors, cisplatin combos (AID 1671457); settings: LFS_MB_2R medulloblastoma cells, stronger effect = higher value;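 also: cells exposed to compound for four days before readout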
[10] = MDA-MB-436 breast carcinoma cell growth inhibition, synergistic combos for chromothripsis tumors, BGB or cisplatin combos (AID 1671458; call rule not given here;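 also: cells exposed for 96 hours; 0% = vehicle DMSO and 100% = killing by high DMSO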); settings: MDA-MB-436 breast carcinoma growth inhibition, drug combinations, stronger effect = higher value
[11] = UWB1.289_BRCA1 ovarian cancer growth, cell-based, BGB or cisplatin combinations (AID 1671459); settings: UWB1.289 BRCA1 ovarian carcinoma, drug combinations, stronger effect = higher value
[12] = human astrocyte viability loss, single and combined drugs, cytotoxicity control for chromothriptic childhood tumor combination screen, cell-based, BGB or cisplatin IC20 combos (AID 1671460); settings: Human astrocytes, drug combinations, stronger effect = higher value;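 also: cells exposed to compounds for 96 hours before viability readout; 0% = vehicle and 100% = killing control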
[13] = growth inhibition of BT084 medulloblastoma cells, cell-based, ICGC_MB145, cisplatin and BGB IC40 combos (AID 1671461); settings: drug combinations, stronger effect = higher value;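 also: cells exposed to drugs for 96 hours; 0% = vehicle DMSO and 100% = high DMSO full killing control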
[14] = growth inhibition of RCMB18 medulloblastoma cells, cell-based, cisplatin and BGB IC40 combos (AID 1671462); settings: stronger effect = higher value;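 also: cells exposed to compound for four days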
[15] = growth inhibition of CRL1545 osteosarcoma cells, cell-based, cisplatin and BGB IC20 combos (AID 1671464); settings: stronger effect = higher value;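 also: cells exposed to compound for 96 hours before readout; 0% = vehicle DMSO and 100% = high DMSO killing control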
[16] = at 0.5 µM, stronger effect = higher value
[17] = measured here: combination with BGB IC20, at 0.005 µM
[18] = measured here: combination with BGB IC40, at 0.005 µM
[19] = measured here: combination with BGB IC40, at 0.05 µM
[20] = measured here: combination with cisplatin, at 0.5 µM, stronger effect = higher value
[21] = measured here: combination with cisplatin, at 5 µM, stronger effect = higher value
[22] = measured here: with BGB IC20 combination, at 0.5 µM
[23] = measured here: with cisplatin IC20 combination, at 0.5 µM
[24] = measured here: 5 uM single agent, at 5 µM
[25] = measured here: combination with cisplatin, at 0.5 µM
[26] = measured here: combination with cisplatin, at 5 µM
[27] = measured here: with BGB IC20, at 0.5 µM
[28] = measured here: with BGB IC20, at 5 µM
[29] = measured here: with cisplatin IC20, at 0.5 µM
[30] = measured here: with cisplatin IC20, at 5 µM
[31] = measured here: combination with BGB at IC20, at 0.5 µM
[32] = measured here: combination with cisplatin at IC20, at 0.5 µM
[33] = measured here: combo with BGB at IC20, at 0.5 µM
[34] = measured here: combo with cisplatin at IC20, at 0.5 µM
[35] = measured here: inhibition with BGB combination, at 0.05 µM
[36] = measured here: inhibition with cisplatin combination, at 0.05 µM
[37] = measured here: BGB combination, at 0.5 µM
[38] = measured here: BGB combination, at 5 µM
[39] = measured here: cisplatin combination, at 0.5 µM
[40] = measured here: cisplatin combination, at 5 µM
[41] = BGB combination, concentration series, at 5 µM
[42] = cisplatin combination, concentration series, at 5 µM
[43] = measured here: combo with BGB IC20, at 0.5 µM
[44] = measured here: combo with cisplatin IC20, at 0.5 µM
[45] = cisplatin combination, at 0.5 µM
[46] = measured here: BGB IC40 combination 0.05 uM, at 0.05 µM
[47] = measured here: BGB IC40 combination, at 0.05 µM

For `C[C@@H]1O[C@@H](O[C@@H]2[C@@H](O)[C@H](OCCc3ccc(O)c(O)c3)O[C@H](CO)[C@H]2OC(=O)C=Cc2ccc(O)c(O)c2)[C@H](O)[C@H](O)[C@H]1O`, the inhibition [1, 16] was -19.7% (inactive), the inhibition [1, 17] was -7.94% and the inhibition [1, 18] was -47.4%. For the same molecule, the inhibition [1, 19] was -17.9%, the inhibition [1, 20] was -14.4% and the inhibition [1, 21] was -15.6%. The inhibition ([2]; BGB combo, at 5 µM) was -0.831%, the inhibition ([2]; at 0.5 µM) was 5.6% (inactive) and the inhibition ([2]; cisplatin combo, at 5 µM) was 41%. The inhibition [2, 22] was 2.02%, the inhibition [2, 23] was 15.9% and the inhibition ([2]; single agent, at 5 µM) was 21.8%. For the same molecule, the inhibition ([3]; BGB IC20 combo, at 0.005 µM) was -21.2%, the inhibition ([3]; BGB IC40 combo, at 0.005 µM) was -5.21% and the inhibition ([3]; BGB IC40 combo, at 0.05 µM) was -11.9%. The inhibition ([3]; at 0.5 µM) was -18.6% (inactive), the inhibition ([3]; cisplatin combo, at 0.05 µM) was -17.7% and the inhibition ([3]; cisplatin combo, at 0.5 µM) was -31.1%. The inhibition ([3]; cisplatin combo, at 5 µM) was -7.59%, the inhibition [3, 24] was -11% and the inhibition ([4]; at 0.5 µM) was -31.7% (inactive). The inhibition [4, 19] was -26.1%, the inhibition [4, 25] was -49.4% and the inhibition [4, 26] was -50.3%. The inhibition ([5]; at 0.5 µM) was -2.22% (inactive), the inhibition [5, 27] was 11% and the inhibition [5, 28] was -2.54%. For the same molecule, the inhibition [5, 29] was -24.2%, the inhibition [5, 30] was 13.7% and the inhibition ([5]; single agent, at 5 µM) was 14.4%. The inhibition ([6]; at 0.5 µM) was -20.3% (inactive), the inhibition [6, 31] was -22.9% and the inhibition [6, 32] was -10.2%. For the same molecule, the inhibition ([7]; at 0.5 µM) was -12.4% (inactive), the inhibition [7, 33] was -18% and the inhibition [7, 34] was -15.8%. The inhibition ([8]; at 0.5 µM) was 2.22% (inactive), the inhibition [8, 35] was -13.4% and the inhibition [8, 36] was -3.75%. The inhibition ([9]; at 0.5 µM) was -23.2% (inactive), the inhibition [9, 25] was -31.6% and the inhibition [9, 26] was -36.7%. The inhibition ([10]; at 0.5 µM) was -13.3% (inactive), the inhibition [10, 37] was -5.37% and the inhibition [10, 38] was -8.31%. For the same molecule, the inhibition [10, 39] was -39.6%, the inhibition [10, 40] was -30.4% and the inhibition [11, 41] was -4.79%. For the same molecule, the inhibition ([11]; at 0.5 µM) was 2.12% (inactive), the inhibition [11, 42] was 23.8% and the inhibition ([12]; at 0.5 µM) was 3.51% (inactive). The inhibition [12, 43] was -0.074%, the inhibition [12, 44] was 5.26% and the inhibition ([13]; at 0.5 µM) was -15.3% (inactive). It also gave an inhibition [13, 45] of -21.1%, an inhibition ([13]; cisplatin combination, at 5 µM) of -157% and an inhibition [13, 46] of -26.5%. For the same molecule, the inhibition ([13]; single agent, at 5 µM) was -19.8%, the inhibition ([14]; at 0.5 µM) was -0.47% (inactive) and the inhibition ([14]; cisplatin combo, at 5 µM) was 8.1%. It also gave an inhibition [14, 47] of -349%, an inhibition [14, 25] of -0.428% and an inhibition ([14]; single agent, at 5 µM) of -0.98%. For the same molecule, the inhibition ([15]; at 0.5 µM) was 3.16% (inactive), the inhibition [15, 22] was -11.9% and the inhibition [15, 23] was 9.28%. It also gave an inhibition ([15]; single agent, at 0.05 µM) of -3.32% and an inhibition ([15]; single agent, at 5 µM) of 19.3%.
For `C=C(NC(=O)C(=C)NC(=O)c1csc(C2=NC3c4csc(n4)C4NC(=O)c5csc(n5)C(C(C)(O)C(C)O)NC(=O)C5CSC(=N5)/C(=C/C)NC(=O)C(C(C)O)NC(=O)c5csc(n5)C3(CC2)NC(=O)C(C)NC(=O)C(=C)NC(=O)C(C)NC(=O)C(C(C)CC)NC2C=Cc3c(C(C)O)cc(nc3C2O)C(=O)OC4C)n1)C(N)=O` (stereo unspecified), the inhibition [1, 16] was -22.9% (inactive), the inhibition [1, 17] was -22.9% and the inhibition [1, 18] was -22.6%. For the same molecule, the inhibition [1, 19] was -22%, the inhibition [1, 20] was -25.6% and the inhibition [1, 21] was 114%. For the same molecule, the inhibition ([2]; BGB combo, at 5 µM) was 99.7%, the inhibition ([2]; at 0.5 µM) was -22.8% (inactive) and the inhibition ([2]; cisplatin combo, at 5 µM) was 99.7%. It also gave an inhibition [2, 22] of -25.3%, an inhibition [2, 23] of -12.8% and an inhibition ([2]; single agent, at 5 µM) of 99.8%. The inhibition ([3]; BGB IC20 combo, at 0.005 µM) was 7.79%, the inhibition ([3]; BGB IC40 combo, at 0.005 µM) was -7.37% and the inhibition ([3]; BGB IC40 combo, at 0.05 µM) was 95.2%. For the same molecule, the inhibition ([3]; at 0.5 µM) was -28.5% (inactive), the inhibition ([3]; cisplatin combo, at 0.05 µM) was 95% and the inhibition ([3]; cisplatin combo, at 0.5 µM) was -29.7%. For the same molecule, the inhibition ([3]; cisplatin combo, at 5 µM) was -54.9%, the inhibition [3, 24] was -28.7% and the inhibition ([4]; at 0.5 µM) was -38.7% (inactive). The inhibition [4, 19] was -31%, the inhibition [4, 25] was -9.9% and the inhibition [4, 26] was 100%. The inhibition ([5]; at 0.5 µM) was 11.5% (inactive), the inhibition [5, 27] was 1.15% and the inhibition [5, 28] was 70.9%. For the same molecule, the inhibition [5, 29] was -4.79%, the inhibition [5, 30] was 86.9% and the inhibition ([5]; single agent, at 5 µM) was 98.8%. The inhibition ([6]; at 0.5 µM) was -6.59% (inactive), the inhibition [6, 31] was 7.69% and the inhibition [6, 32] was -29.4%. The inhibition ([7]; at 0.5 µM) was 2.14% (inactive), the inhibition [7, 33] was 13.1% and the inhibition [7, 34] was -39.1%. The inhibition ([8]; at 0.5 µM) was -0.91% (inactive), the inhibition [8, 35] was -20.4% and the inhibition [8, 36] was -15.4%. The inhibition ([9]; at 0.5 µM) was -37% (inactive), the inhibition [9, 25] was -29.7% and the inhibition [9, 26] was 104%. For the same molecule, the inhibition ([10]; at 0.5 µM) was 16.8% (inactive), the inhibition [10, 37] was 16.2% and the inhibition [10, 38] was 90.8%. For the same molecule, the inhibition [10, 39] was 25.6%, the inhibition [10, 40] was 94.8% and the inhibition [11, 41] was 97.5%. The inhibition ([11]; at 0.5 µM) was 2.16% (inactive), the inhibition [11, 42] was 94.4% and the inhibition ([12]; at 0.5 µM) was -36.8% (inactive). The inhibition [12, 43] was -24.8%, the inhibition [12, 44] was -63.7% and the inhibition ([13]; at 0.5 µM) was 13.8% (inactive). For the same molecule, the inhibition [13, 45] was 15.3%, the inhibition ([13]; cisplatin combination, at 5 µM) was 91.8% and the inhibition [13, 46] was -3.57%. The inhibition ([13]; single agent, at 5 µM) was 104%, the inhibition ([14]; at 0.5 µM) was -9.28% (inactive) and the inhibition ([14]; cisplatin combo, at 5 µM) was 96.8%. It also gave an inhibition [14, 47] of -17.4%, an inhibition [14, 25] of -6.48% and an inhibition ([14]; single agent, at 5 µM) of 90.8%. The inhibition ([15]; at 0.5 µM) was 53.8% (inactive), the inhibition [15, 22] was 53.1% and the inhibition [15, 23] was 53.1%. The inhibition ([15]; single agent, at 0.05 µM) was -28.1% and the inhibition ([15]; single agent, at 5 µM) was 100%.
